{"source": "PubChem BioAssay (NCATS)", "note": "Unmarked numbers belong to inactive results. Calls come from the whole dose curve; as a rule, active = well fitted curve in the direction sought with a large enough effect; inconclusive = small, poorly fitted or top-dose-only effect, or another doubt; inactive = no such curve, though single readings can be large or run the other way."}
{"target": "Methanococcus maripaludis chaperonin (MmCpn) (UniProt Q6LX38)", "sequence (Q6LX38 1-543)": "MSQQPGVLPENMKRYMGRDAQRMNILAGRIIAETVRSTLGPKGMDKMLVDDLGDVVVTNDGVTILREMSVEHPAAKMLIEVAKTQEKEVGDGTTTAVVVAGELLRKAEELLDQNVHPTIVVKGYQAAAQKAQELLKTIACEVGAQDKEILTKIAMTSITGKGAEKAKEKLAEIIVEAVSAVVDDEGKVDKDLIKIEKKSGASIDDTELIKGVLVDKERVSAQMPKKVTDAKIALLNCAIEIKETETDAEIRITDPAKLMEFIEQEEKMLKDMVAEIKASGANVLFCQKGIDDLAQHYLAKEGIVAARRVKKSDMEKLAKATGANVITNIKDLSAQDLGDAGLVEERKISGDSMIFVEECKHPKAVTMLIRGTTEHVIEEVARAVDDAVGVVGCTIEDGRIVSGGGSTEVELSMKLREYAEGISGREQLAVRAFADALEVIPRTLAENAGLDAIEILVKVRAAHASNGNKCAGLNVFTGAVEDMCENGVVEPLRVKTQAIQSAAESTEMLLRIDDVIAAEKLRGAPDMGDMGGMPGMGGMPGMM", "assay": "High-Throughput Screening for Modulators of Cytosolic Chaperonin Activity: MmCpn Primary Screen (AID 488978); note: 0% is about no effect", "conditions": "Purified MmCpn ATPase activity, ADP HTRF detection, 10 min; series mostly up to 76.9 µM; activity change, negative = inhibition: at the top concentration", "from_the_text": "Chaperonins are key components of the cellular chaperone machinery. These large complexes consist of two stacked 7-9 membered rings, each containing a central cavity. Substrates are folded within the cavity in an ATP-dependent manner. TRiC is a complex of eight different, essential proteins. As each of the genes encoding the eight subunits is essential for cell viability and no protocol has been developed to overexpress this enzyme to high levels, several groups have turned to the archaeal homolog of TRiC from Methanococcus maripaludis (MmCpn) as a model system for the study of the type II chaperonin family.\nMmCpn was kindly provided by the laboratory of Judith Frydman.\n1. Dispense 1.5 ul enzyme of either TriC at 100 nM or MmCpn at 50 nM final concentration.\n2. Transfer 23 nl of compound to plate, incubate 5 min at RT.\n3. 1.5 ul ATP at 30 uM at final concentration dispensed into plate.\n4. Incubate for 10 minutes at 37C (MmCPN), 30C (TriC).\n5. 3 ul of the Cisbio ADP Transcreener HTRF detection reagent prepared according to protocol dispensed into plate.\n6. Incubate for 5 minutes.\n7. Read using EnVision plate reader at Excitation = 320nm and Emission = 590nm, 665nm", "units": {"activity change, negative = inhibition": "%"}}
{"compound": "N#C/C(=C\\c1ccc(O)c(O)c1)C(=O)c1ccc(O)c(O)c1", "activity change, negative = inhibition": -5.36}
{"compound": "NCCCS(=O)(=O)O", "activity change, negative = inhibition": 1.11}
{"compound": "COc1cc2nc(N3CCN(C(=O)OCc4ccccc4)C(C(=O)NC(C)(C)C)C3)nc(N)c2cc1OC", "note": "(stereo not given)", "activity change, negative = inhibition": -3.81}
{"compound": "O=C(c1cc(O)c(O)c([N+](=O)[O-])c1)c1ccccc1F", "activity change, negative = inhibition": -1.6}
{"compound": "CN1CCc2ccccc2Cc2[nH]c3ccccc3c2CC1", "activity change, negative = inhibition": 1.15}
{"compound": "CN1CCc2cc(O)c(O)cc2C(c2ccccc2)C1", "note": "(stereo not given)", "activity change, negative = inhibition": 0.563}
{"compound": "O=C1O/C(=C/Br)CCC1c1cccc2ccccc12", "note": "(stereo not given)", "activity change, negative = inhibition": 1.54}
{"compound": "COc1ccc(/C=C/C(=O)Nc2ccccc2C(=O)O)cc1OC", "activity change, negative = inhibition": -0.359}
{"compound": "CC(=O)N[C@H](C(=O)O)C(C)(C)SN=O", "activity change, negative = inhibition": 1.4}
{"compound": "Cc1cc2c(cc1Cl)N(C(=O)Nc1ccc(Oc3cccnc3C)nc1)CC2", "activity change, negative = inhibition": 0.235}
{"compound": "Oc1ccccc1O", "activity change, negative = inhibition": -0.774}
{"compound": "C=CC(N)CCC(=O)O", "note": "(stereo not given)", "activity change, negative = inhibition": 2.54}
{"compound": "CN1CCc2cc(NC(=O)Nc3cccnc3)ccc21", "activity change, negative = inhibition": 0.184}
{"compound": "CNC(=O)[C@H]1O[C@@H](n2cnc3c(NCc4cccc(I)c4)ncnc32)[C@H](O)[C@@H]1O", "activity change, negative = inhibition": 1.57}
{"compound": "O=c1[nH]c2cc([N+](=O)[O-])c([N+](=O)[O-])cc2[nH]c1=O", "activity change, negative = inhibition": -1.92}
{"compound": "NC(=O)C(=O)O", "activity change, negative = inhibition": 1.58}
{"compound": "O=[N+]([O-])c1ccc(CSc2ncnc3c2ncn3[C@@H]2O[C@H](CO)[C@@H](O)[C@H]2O)cc1", "activity change, negative = inhibition": 1.53}
{"compound": "CCCCC/C=C\\CC(O)/C=C/c1cccc(CC(O)CCCCO)n1", "note": "(stereo not given)", "activity change, negative = inhibition": -0.537}
{"compound": "CC(C)CC(NP(=O)(O)O[C@@H]1O[C@@H](C)[C@H](O)[C@@H](O)[C@H]1O)C(=O)NC(Cc1c[nH]c2ccccc12)C(=O)O", "note": "(stereo not given in full)", "activity change, negative = inhibition": 1.35}
{"compound": "C[C@@H](NC(=O)/C(C#N)=C/c1ccc(O)c(O)c1)c1ccccc1", "activity change, negative = inhibition": 4.24}
{"compound": "CN(C)c1nc2c(Br)c(Br)c(Br)c(Br)c2[nH]1", "activity change, negative = inhibition": 2.69}
{"compound": "CCCCN1CCC(n2c(=O)[nH]c3ccccc32)CC1", "activity change, negative = inhibition": 1.25}
{"compound": "Cc1ccc(O)c(N=Nc2ccccc2)n1", "activity change, negative = inhibition": 2.07}
{"compound": "O=C(O)CC1CC(c2ccccc2)=NO1", "note": "(stereo not given)", "activity change, negative = inhibition": -1.71}
{"compound": "OCC1O[C@H](O)C(Cl)C(O)C1O", "note": "(stereo not given in full)", "activity change, negative = inhibition": 1.03}
{"compound": "CN=c1nc(-c2ccccc2)n(-c2ccccc2)s1", "activity change, negative = inhibition": 0.637}
{"compound": "N#C/C(=C\\c1ccc(O)c(O)c1)C(=O)NCCCc1ccccc1", "activity change, negative = inhibition": 0.42}
{"compound": "O=C(/C=C/c1ccc(O)c(O)c1)OCCc1ccccc1", "activity change, negative = inhibition": -2.32}
{"compound": "O=C(Nc1cccc(C(=O)Nc2ccc(S(=O)(=O)O)c3cc(S(=O)(=O)O)cc(S(=O)(=O)O)c23)c1)Nc1cccc(C(=O)Nc2ccc(S(=O)(=O)O)c3cc(S(=O)(=O)O)cc(S(=O)(=O)O)c23)c1", "activity change, negative = inhibition": 3.13}
{"compound": "C=C[C@@H]1CN2CC[C@@H]1C[C@H]2[C@H](O)c1ccnc2ccc(OC)cc12", "activity change, negative = inhibition": -0.847}
{"compound": "COC(=O)c1c(C)[nH]c(C)c1C(=O)c1ccccc1Cc1ccccc1", "activity change, negative = inhibition": 6.64}
{"compound": "COc1cc(SC)ccc1C(=O)N1CCC(Cc2ccccc2)CC1", "activity change, negative = inhibition": -1.05}
{"compound": "Cc1ccc(S(=O)(=O)/C=C/C#N)cc1", "activity change, negative = inhibition": 0.672}
{"compound": "COc1ccccc1N1CCN(CCCCNS(=O)(=O)c2cccc3c(N(C)C)cccc23)CC1", "activity change, negative = inhibition": 0.113}
{"compound": "CCNC(=O)[C@H]1O[C@@H](n2cnc3c(N)nc(NCCc4ccc(CCC(=O)O)cc4)nc32)[C@H](O)[C@@H]1O", "activity change, negative = inhibition": 6.52}
{"compound": "CO/S(=N\\S(=O)(=O)c1ccc(Cl)cc1)c1ccc([N+](=O)[O-])cc1", "note": "(stereo not given)", "activity change, negative = inhibition": -0.0956}
{"compound": "CN1[C@@H](CC(=O)c2ccccc2)CCC[C@H]1C[C@H](O)c1ccccc1", "activity change, negative = inhibition": 1.15}
{"compound": "O=C1NC(=O)/C(=C/c2ccc(-c3ccc(F)cc3O)o2)S1", "activity change, negative = inhibition": -5.55}
{"compound": "CN(C)c1nc(N)c(C(=O)N=C(N)N)nc1Cl", "activity change, negative = inhibition": 0.289}
{"compound": "Ic1ccc(N2CCN(Cc3c[nH]c4ncccc34)CC2)cc1", "activity change, negative = inhibition": -15}
